Bioassay records: PubChem BioAssay, National Center for Advancing Translational Sciences (NCATS)
G9a inh – G9a (human) methyltransferase inhibition | Q96KQ7 | G9a H3K9 monomethylation, AlphaScreen, 2 h | Potency, µM (highest dose often 102 µM), inactives show at the top dose activity, negative = inhibition, usual class: inhibitors | 350,000 tested, 8.8% active; further: on the % scale 0 is the no-effect control and ±100 the full control effect; nearly all actives have a fitted effect of over 75% in size
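Signal arises when biotinylated H3K9 peptide, once monomethylated, bridges streptavidin donor and antibody-captured acceptor beads. Enzyme at 20 nM was preincubated 15 min with test compounds; peptide 500 nM and SAM 20 uM then reacted for 2 h.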
BAZ2B inh – inhibitors of human BAZ2B bromodomain; Potency, µM (doses to about 114 µM), without a hit: top-dose activity change, negative = inhibition, most hits filed as inhibitors; AID 504333; 360,000 tested, 4.4% active; AlphaScreen BAZ2B-H3K14Ac peptide displacement; further: on the % scale 0 is the no-effect control and ±100 the full control effect; nearly all actives have a fitted effect of over 60% in size
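In this displacement format the biotinylated H3(5-23) peptide acetylated at Lys14 serves as ligand at 50 nM, with BAZ2B at 50 nM in PBS pH 7.4 containing 0.01% Tween-20. Donor and acceptor beads are 10 ug/mL final.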
VDR inhibitor – vitamin D3 receptor (human) inhibition; 400,000 tested, 0.93% active; AID 504847; P11473; Potency, µM, inactives show max response, negative = inhibition, usual class: inhibitors; VDR-SRC2-3 peptide fluorescence polarization, 2 h; further: on the % scale 0 is the no-effect control and ±100 the full control effect
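Two reagent solutions held at 4 deg C in the dark were dispensed, compounds pinned at 23 nl, and the mixture incubated 2 h at room temperature. Read-out: fluorescence polarization of VDR–SRC2-3 peptide binding.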
PLK1 PBD inh – blocks phosphopeptide binding to human PLK1 polo-box domain. 360,000 tested, 2.8% active. Potency, µM, without a hit: max response, negative = inhibition, actives largely listed as inhibitors. AID 720504. Plk1 PBD binding of FITC phosphopeptide, fluorescence polarization; further: series mostly up to about 57 µM; on the % scale 0 is the no-effect control and ±100 the full control effect; nearly all actives have a fitted effect of over 65% in size
Target sequence (P53350 whole entry, looked up, the tested form may be a part): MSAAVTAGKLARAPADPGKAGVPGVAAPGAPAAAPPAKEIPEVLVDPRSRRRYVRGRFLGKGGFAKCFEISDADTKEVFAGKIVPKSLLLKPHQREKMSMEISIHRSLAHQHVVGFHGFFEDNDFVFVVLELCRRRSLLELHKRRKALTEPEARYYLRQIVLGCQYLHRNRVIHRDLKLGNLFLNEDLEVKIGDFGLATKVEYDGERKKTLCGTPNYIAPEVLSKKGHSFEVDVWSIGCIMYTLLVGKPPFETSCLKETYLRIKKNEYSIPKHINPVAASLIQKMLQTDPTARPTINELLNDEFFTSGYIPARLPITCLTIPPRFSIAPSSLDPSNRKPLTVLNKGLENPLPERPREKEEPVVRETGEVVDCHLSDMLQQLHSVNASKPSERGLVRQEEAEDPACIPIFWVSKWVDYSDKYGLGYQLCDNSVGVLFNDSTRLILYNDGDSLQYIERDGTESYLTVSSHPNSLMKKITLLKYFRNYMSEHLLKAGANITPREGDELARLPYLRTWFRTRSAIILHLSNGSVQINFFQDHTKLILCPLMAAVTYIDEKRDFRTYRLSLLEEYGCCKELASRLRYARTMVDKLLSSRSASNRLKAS
JMJD2A Tudor inh – inhibitors of human JMJD2A Tudor domain. O75164. AlphaScreen JMJD2A-Tudor / H3K4me3 peptide binding. Potency, µM (titrated, usually from 114 µM), for inactives: at the top dose activity change, negative = inhibition, actives largely listed as inhibitors. 390,000 tested, 4.4% active. AID 504339; further: on the % scale 0 is the no-effect control and ±100 the full control effect; nearly all actives have a fitted effect of over 50% in size
HP1b binding inh – HP1-beta chromodomain-methylated histone interaction inhibition. P83916. AlphaScreen HP1-beta / biotin-H3K9me3 peptide binding. Potency, µM (top dose mostly 114 µM), for the others: at the highest dose activity change, negative = inhibition, most hits filed as inhibitors. 390,000 tested, 0.56% active; further: nearly all actives have a fitted effect of over 70% in size
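HP1-beta protein (50 nM final) preincubated 30 min at room temperature with biotinylated H3(1-18)K9me3 peptide (50 nM) in PBS pH 7.4, 0.01% Tween-20, then compound added for 30 min. AlphaScreen streptavidin donor/nickel chelate acceptor beads (10 ug/mL final), 30 min dark, luminescence read.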
Starred values were filed as active, the others as inactive; ? = inconclusive; / = not tested or not shown; [ ] = remark or other dose. Shown are actives, neighbours in structure and some others; about 11% of the full set was active somewhere. The call rests on the fitted dose curve; in most records, active means well fitted curve in the direction sought with a large enough effect; inconclusive means small, poorly fitted or top-dose-only effect, or another doubt; inactive means no such curve, though single readings can be large; an effect the other way counts as inactive or inconclusive. Potency means the concentration at half of the fitted maximal effect.

SMILES	G9a inh	BAZ2B inh	VDR inhibitor	PLK1 PBD inh	JMJD2A Tudor inh	HP1b binding inh
COc1cccc(CNC(=O)c2ccc(S(=O)(=O)N3CCCCC3)cc2)c1	/	/	/	-13.4%	/	/
COc1ccccc1NC(=O)c1ccc(-n2ccnc2)c([N+](=O)[O-])c1	-1.2%[2.33 µM]	1.8%	-10.8%	6.9%	-16.9%	26.3%
COc1cc2c(Cc3ccccc3)cncc2cc1O	/	/	-12.8%	2.6%	-24.0%	12.5%
CN1CCN(c2ccc(Cl)cc2NC(=O)c2cc(=O)[nH]c3ccccc23)CC1	-10.6%[12.7 µM]	5.3%	14.7%	0.1%	-19.5%	11.0%
CC1=Nc2ccccc2/C1=C/c1sc(=S)n(-c2cccc(C(=O)O)c2)c1O	25.1µM*	?	-2.7%	-24.0%	?	?
O=C(CCc1nc2ccccc2c(=O)[nH]1)N1CCCc2ccccc21	1.5%[0.501 µM]	-9.9%	1.3%	-4.5%	-19.0%	3.7%
CC(C)c1ccc(OCC(O)CN2CCN(c3ccccc3)CC2)cc1 (stereo unspecified)	?	56.2µM*	20.0%	4.3%	-35.9%	-5.9%
C=C(Nc1ccc(OC)cc1)C(=O)OC	/	/	-0.5%	/	/	/
CCOc1ccc(Br)cc1C1C(C(=O)Nc2ccccc2OC)=C(C)Nc2nnnn21 (stereo unspecified)	-1.5%[59 µM]	-10.2%	-10.3%	/	-12.0%	20.5%
Fc1ccc(C2=Nc3cccc4cccc(c34)N2)cc1	?	-33.1%	-9.9%	?	-32.4%	-21.3%
COc1ccccc1C1C(C(N)=O)=C(C)Nc2nc(SCc3ccccc3F)nn21 (stereo unspecified)	-21.1%[59 µM]	-18.1%	-13.3%	/	-22.2%	10.3%
COc1ccc(NC(=O)c2ccccc2SC)cc1	44.7µM*	7.8%	2.2%	-3.2%	-6.3%	37.4%
C[C@@H](CN1C(=O)C(=O)NC[C@@H]1Cc1ccc(O)cc1)NC(=O)Cc1ccccc1	-11.1%	-3.9%	-25.2%	?	-27.1%	10.1%
COc1ccc(N2CCN(c3ncnc4c3cnn4-c3ccc(F)cc3)CC2)cc1	-23.3%[59 µM]	0.7%	7.7%	/	-4.6%	24.6%
Cc1ccc(OCCCNC2CCCC2)cc1	12.6µM*	?	-23.2%	3.0%	22.4µM*	-19.5%
O=C(NCc1cccnc1)c1ccc(NC(=O)c2cccc([N+](=O)[O-])c2)cc1	6.0%	4.5%	-17.7%	-6.2%	-13.8%	-11.4%
Cn1c(C(=O)N2CCCC(C(=O)NCc3ccc4c(c3)OCO4)C2)cc2sccc21 (stereo unspecified)	50.1µM*	?	-6.0%	-4.8%	-13.4%	10.4%
Fc1ccc(Sc2ccccc2CNC2=NCCN2)cc1	6.31µM*	-5.4%	-10.8%	-4.5%	-14.2%	10.0%
COc1cc(C(C#N)N2CCC(c3ccccc3)=N2)ccc1O (stereo unspecified)	10µM*	-1.2%	-14.1%	-9.4%	-4.6%	23.5%
CC1(C)CC(=O)C2=C(C1)Nc1ccccc1S2	39.8µM*	?	5.6%	-25.8%	-23.1%	-23.5%
O=C(O)/C=C/C(=O)NCCc1ccccc1	-0.7%	11.3%	-8.5%	4.0%	?	31.9%
CN(C)c1ccc(/C=N/N2CCN(c3ccccn3)CC2)cc1	12.6µM*	-27.7%	-21.1%	-5.1%	-28.1%	6.1%
OC(COc1cccc2ccccc12)CN1CCN(c2ccc(Cl)cc2)CC1 (stereo unspecified)	44.7µM*	?	0.5%	-11.1%	?	13.7%
CC(=O)Nc1ccc(S(=O)(=O)N2CCN(C(=O)Cc3ccccc3)CC2)cc1	-4.0%[59 µM]	-4.4%	?	26.7µM*	?	-15.3%
COC(=O)CCC(=O)OC1(C)C(=O)C2=CN(C3CC3)C(c3ccc(OC)cc3)=CC2=C(Br)C1=O (stereo unspecified)	/	/	?	26.7µM*	?	-15.3%
C=CCOc1ccc(CNn2cn[nH]c2=S)cc1OC	3.16µM*	-0.5%	14.5%	-5.0%	22.4µM*	24.0%
